Targets with a hit are over-represented here; the source holds about 8,800 in all. About 0.5% of all pairs of compound and target were hits. A number with no mark means an inactive call.

UniProt Q9BTE3, sequence (Q9BTE3 whole entry, looked up): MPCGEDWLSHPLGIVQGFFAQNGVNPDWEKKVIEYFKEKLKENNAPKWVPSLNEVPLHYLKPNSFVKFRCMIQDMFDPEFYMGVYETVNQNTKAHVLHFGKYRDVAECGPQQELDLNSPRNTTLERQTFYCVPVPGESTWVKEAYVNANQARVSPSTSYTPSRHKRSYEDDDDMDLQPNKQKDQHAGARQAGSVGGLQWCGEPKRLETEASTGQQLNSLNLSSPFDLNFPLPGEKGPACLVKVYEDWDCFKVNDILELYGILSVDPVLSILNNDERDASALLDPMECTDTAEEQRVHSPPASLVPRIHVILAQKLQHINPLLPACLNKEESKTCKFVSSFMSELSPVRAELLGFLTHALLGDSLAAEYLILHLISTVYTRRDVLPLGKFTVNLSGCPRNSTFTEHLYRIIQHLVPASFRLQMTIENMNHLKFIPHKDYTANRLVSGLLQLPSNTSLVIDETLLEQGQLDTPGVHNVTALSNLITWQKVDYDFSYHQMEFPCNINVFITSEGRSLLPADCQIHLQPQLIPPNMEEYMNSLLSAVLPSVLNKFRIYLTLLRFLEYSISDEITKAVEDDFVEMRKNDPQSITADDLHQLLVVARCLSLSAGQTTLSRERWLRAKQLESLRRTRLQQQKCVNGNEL
UniProt Q99797, sequence (Q99797 whole entry, looked up): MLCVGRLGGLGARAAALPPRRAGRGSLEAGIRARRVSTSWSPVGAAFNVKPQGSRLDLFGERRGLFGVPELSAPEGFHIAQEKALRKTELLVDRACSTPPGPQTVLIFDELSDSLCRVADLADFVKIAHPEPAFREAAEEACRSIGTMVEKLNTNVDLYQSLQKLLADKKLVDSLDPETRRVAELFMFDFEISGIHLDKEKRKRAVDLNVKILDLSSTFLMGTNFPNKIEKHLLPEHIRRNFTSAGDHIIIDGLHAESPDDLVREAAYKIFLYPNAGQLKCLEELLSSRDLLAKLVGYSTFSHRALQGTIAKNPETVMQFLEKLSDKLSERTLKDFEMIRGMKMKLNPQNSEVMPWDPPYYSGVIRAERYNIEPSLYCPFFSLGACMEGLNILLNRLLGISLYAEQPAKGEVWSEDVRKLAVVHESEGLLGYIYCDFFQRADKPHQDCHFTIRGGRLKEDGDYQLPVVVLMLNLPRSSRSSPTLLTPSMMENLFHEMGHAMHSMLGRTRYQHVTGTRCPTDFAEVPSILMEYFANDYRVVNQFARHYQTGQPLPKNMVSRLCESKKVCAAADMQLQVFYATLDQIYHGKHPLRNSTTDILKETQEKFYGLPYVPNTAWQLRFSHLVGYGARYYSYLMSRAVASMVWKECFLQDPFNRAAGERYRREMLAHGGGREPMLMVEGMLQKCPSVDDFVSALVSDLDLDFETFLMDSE
UniProt Q9H089, sequence (Q9H089 whole entry, looked up): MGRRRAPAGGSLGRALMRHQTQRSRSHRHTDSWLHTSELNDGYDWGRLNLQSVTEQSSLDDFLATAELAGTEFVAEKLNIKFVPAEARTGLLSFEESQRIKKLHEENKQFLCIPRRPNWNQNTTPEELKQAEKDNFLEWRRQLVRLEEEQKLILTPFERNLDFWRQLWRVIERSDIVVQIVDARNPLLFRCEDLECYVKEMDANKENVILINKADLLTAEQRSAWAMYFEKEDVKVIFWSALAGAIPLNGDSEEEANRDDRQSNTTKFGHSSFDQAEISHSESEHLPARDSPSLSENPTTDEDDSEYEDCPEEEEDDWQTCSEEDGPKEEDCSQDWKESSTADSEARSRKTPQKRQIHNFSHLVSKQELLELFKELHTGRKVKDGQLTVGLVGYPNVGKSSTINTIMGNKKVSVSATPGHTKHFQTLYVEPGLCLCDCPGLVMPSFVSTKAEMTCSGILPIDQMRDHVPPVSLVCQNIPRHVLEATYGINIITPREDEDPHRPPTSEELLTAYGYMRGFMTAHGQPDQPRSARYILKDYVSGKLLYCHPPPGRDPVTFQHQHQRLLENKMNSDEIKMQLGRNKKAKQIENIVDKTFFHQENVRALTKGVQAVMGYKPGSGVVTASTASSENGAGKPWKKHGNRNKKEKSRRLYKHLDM
UniProt Q12851, sequence (Q12851 whole entry, looked up): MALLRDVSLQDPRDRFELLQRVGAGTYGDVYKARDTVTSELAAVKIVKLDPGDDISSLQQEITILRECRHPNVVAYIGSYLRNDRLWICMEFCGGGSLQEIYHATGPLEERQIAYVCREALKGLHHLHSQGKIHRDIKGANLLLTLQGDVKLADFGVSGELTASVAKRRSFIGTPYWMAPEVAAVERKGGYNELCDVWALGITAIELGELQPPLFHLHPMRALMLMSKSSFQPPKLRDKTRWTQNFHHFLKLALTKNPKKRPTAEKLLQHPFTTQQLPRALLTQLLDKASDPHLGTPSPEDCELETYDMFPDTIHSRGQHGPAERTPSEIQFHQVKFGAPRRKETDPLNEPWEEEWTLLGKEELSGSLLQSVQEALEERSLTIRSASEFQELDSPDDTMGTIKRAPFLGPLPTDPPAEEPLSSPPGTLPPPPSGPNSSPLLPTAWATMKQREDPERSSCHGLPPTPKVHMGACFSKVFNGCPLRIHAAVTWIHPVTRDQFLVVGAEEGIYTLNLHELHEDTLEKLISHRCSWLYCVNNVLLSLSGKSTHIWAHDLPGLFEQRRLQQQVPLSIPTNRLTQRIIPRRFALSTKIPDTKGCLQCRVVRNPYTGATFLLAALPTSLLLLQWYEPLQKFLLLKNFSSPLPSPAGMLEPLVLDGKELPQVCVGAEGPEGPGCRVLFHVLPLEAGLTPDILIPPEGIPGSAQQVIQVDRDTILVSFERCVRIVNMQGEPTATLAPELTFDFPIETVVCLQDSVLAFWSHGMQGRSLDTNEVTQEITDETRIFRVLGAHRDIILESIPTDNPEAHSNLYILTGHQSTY
UniProt O00522, sequence (O00522 whole entry, looked up): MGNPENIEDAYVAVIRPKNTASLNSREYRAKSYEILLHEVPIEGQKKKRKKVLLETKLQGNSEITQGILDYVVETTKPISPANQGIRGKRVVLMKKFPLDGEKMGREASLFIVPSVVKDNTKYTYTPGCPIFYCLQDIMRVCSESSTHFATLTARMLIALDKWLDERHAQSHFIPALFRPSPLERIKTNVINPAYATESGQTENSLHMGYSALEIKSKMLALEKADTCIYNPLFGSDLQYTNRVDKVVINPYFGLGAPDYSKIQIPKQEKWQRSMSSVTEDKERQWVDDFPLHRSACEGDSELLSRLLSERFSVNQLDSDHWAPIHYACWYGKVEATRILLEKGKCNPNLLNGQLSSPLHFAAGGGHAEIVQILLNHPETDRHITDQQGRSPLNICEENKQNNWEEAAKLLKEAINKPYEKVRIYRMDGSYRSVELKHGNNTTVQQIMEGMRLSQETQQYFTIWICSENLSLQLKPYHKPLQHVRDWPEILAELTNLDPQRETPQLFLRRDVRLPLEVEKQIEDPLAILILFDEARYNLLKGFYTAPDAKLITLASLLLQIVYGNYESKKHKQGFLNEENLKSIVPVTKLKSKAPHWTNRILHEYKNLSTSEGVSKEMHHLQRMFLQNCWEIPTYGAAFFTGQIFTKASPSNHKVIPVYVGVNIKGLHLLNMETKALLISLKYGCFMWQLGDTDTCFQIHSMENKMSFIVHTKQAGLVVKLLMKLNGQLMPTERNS
UniProt P28482, sequence (P28482 whole entry, looked up): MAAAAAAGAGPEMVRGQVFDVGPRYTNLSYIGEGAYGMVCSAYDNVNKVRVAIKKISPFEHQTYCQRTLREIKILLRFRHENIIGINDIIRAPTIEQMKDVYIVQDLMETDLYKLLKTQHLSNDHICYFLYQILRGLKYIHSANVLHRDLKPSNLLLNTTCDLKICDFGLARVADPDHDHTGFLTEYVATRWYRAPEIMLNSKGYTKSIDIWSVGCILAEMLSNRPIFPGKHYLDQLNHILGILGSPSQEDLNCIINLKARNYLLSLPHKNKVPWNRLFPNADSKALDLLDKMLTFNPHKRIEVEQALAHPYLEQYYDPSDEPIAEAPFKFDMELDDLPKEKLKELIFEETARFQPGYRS
UniProt P53671, sequence (P53671 whole entry, looked up): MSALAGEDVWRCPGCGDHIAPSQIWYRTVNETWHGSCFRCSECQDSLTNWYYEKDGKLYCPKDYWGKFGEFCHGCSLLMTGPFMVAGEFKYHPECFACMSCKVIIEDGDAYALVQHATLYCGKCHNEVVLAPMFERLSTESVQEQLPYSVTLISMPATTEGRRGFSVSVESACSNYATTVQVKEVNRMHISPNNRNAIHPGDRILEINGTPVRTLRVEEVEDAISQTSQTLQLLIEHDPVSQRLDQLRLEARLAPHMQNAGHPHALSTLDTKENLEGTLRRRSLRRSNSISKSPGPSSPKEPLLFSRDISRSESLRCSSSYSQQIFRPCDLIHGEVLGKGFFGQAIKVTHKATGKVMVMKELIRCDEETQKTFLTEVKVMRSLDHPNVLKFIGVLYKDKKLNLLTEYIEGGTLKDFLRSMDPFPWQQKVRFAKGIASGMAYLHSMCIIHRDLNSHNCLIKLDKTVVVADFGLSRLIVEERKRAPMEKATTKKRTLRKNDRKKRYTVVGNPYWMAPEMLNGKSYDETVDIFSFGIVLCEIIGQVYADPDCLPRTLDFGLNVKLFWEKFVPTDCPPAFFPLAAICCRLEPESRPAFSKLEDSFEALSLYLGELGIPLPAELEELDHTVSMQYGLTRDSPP
UniProt Q9GZY8, sequence (Q9GZY8 whole entry, looked up): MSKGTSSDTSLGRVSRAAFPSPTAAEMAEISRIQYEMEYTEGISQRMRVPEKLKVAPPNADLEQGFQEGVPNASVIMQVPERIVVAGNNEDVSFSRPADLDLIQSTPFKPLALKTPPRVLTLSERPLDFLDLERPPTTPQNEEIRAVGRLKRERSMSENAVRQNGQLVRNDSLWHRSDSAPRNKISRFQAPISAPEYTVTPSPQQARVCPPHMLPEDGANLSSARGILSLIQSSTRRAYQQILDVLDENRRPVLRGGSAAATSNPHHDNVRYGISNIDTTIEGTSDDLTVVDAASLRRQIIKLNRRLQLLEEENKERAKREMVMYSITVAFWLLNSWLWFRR

Compound in the first experiment: CC1=C2C(=CC=C1)N=C(N(C2=O)C3=CC=CC=C3C)CN4C=NC5=C(N=CN=C54)N
The experiment can be described thus: log2 fold change, soluble protein after heating vs DMSO (PISA); higher = thermal stabilisation; K562 lysate, 10 uM; active = over 0.2 and 3.5 SD of the protein, either way, in both replicates (recomputed). In a few lines: (§1)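 To prepare the extract, K562 pellets were dounce-homogenised in PBS pH 7.4 with 1 mM MgCl2, giving crude material at 1 mg/mL protein. This was treated with 10 μM compound for 30 min, then heated in aliquots for 3 min over 48°C-58°C before pooling and addition of NP-40 to 0.5% at 4°C. Centrifugation at 21,000xg for 90 min left soluble protein in the supernatant, which TMTpro 16plex LC-MS/MS quantified with equalised channel sums. Results are log-two fold changes in thermal stability compared with solvent controls, from duplicates.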
LIMK2 isoform 3 (UniProt P53671): the log2 fold change was 0.038.

Regarding MAPK1 (UniProt P28482), the log2 fold change was -0.016.

For MAP4K2 (UniProt Q12851), the log2 fold change is 0.022.

With MAPK3 (UniProt P27361), the log2 fold change was -0.05.

For the target LSG1 (UniProt Q9H089), the log2 fold change is 0.084.

On to MED10 (UniProt Q9BTT4), for which the log2 fold change was -0.04.

As to KMT2A isoform 3 (UniProt Q03164), the log2 fold change was -0.009.

Turning to MAP4 isoform 5 (UniProt P27816), the log2 fold change was 0.163.

Regarding MARCHF6 (UniProt O60337), the log2 fold change was -0.107.

Take MCMBP isoform 2 (UniProt Q9BTE3): the log2 fold change was 0.007.

On to KRIT1 (UniProt O00522), for which the log2 fold change is 0.099.

Take MICU2 (UniProt Q8IYU8): the log2 fold change is 0.049.

On to MAP7D3 (UniProt Q8IWC1), for which the log2 fold change was -0.091.

With KLC2 (UniProt Q9H0B6), the log2 fold change is 0.029.

Consider KNL1 (UniProt Q8NG31), for which the log2 fold change was -0.004.

As for LIG4 (UniProt P49917), the log2 fold change was -0.056.

As for MICU1 isoform 3 (UniProt Q9BPX6), the log2 fold change was -0.035.

Regarding MAP4K4 isoform 3 (UniProt O95819), the log2 fold change is 0.015.

With MARF1 (UniProt Q9Y4F3), the log2 fold change was 0.175.

As to KNSTRN (UniProt Q9Y448), the log2 fold change is 0.

MGAT5 (UniProt Q09328): the log2 fold change was -0.171.

Consider MPP5 (UniProt Q8N3R9), for which the log2 fold change was -0.006.

For LYN (UniProt P07948), the log2 fold change is -0.091.

In the case of LDAH isoform 2 (UniProt Q9H6V9), the log2 fold change was 0.001.

Consider MRPL12 (UniProt P52815), for which the log2 fold change is -0.022.

Regarding LARS2 (UniProt Q15031), the log2 fold change was -0.019.

For the target MED17 (UniProt Q9NVC6), the log2 fold change is 0.016.

KIF2A isoform 4 (UniProt O00139): the log2 fold change is 0.015.

As for MAP11 (UniProt Q8WVR3), the log2 fold change was -0.006.

On to MAST4 (UniProt O15021), for which the log2 fold change is -0.037.

As for MRPL28 (UniProt Q13084), the log2 fold change was -0.026.

With MINDY1 isoform 3 (UniProt Q8N5J2), the log2 fold change was -0.003.

Turning to MIPEP (UniProt Q99797), the log2 fold change was 0.052.

With MCMBP (UniProt Q9BTE3), the log2 fold change was 0.019.

Regarding MFF isoform 2 (UniProt Q9GZY8), the log2 fold change is -0.009.

For KLHL12 isoform 2 (UniProt Q53G59), the log2 fold change is -0.013.

Regarding MAST2 (UniProt Q6P0Q8), the log2 fold change is 0.073.

For the target MLST8 (UniProt Q9BVC4), the log2 fold change was -0.051.

Compound in another experiment: Cc1sc2c(c1C)C(c1ccc(Cl)cc1)=N[C@@H](CC(=O)OC(C)(C)C)c1nnc(C)n1-2
Described as above. A digest of the protocol: as §1
For LIMK2 isoform 3 (UniProt P53671), the log2 fold change is 0.005.

In the case of MAPK1 (UniProt P28482), the log2 fold change is 0.039.

Consider MAP4K2 (UniProt Q12851), for which the log2 fold change is -0.13.

Take MAPK3 (UniProt P27361): the log2 fold change was 0.036.

With LSG1 (UniProt Q9H089), the log2 fold change was -0.028.

Take MED10 (UniProt Q9BTT4): the log2 fold change was 0.015.

Turning to KMT2A isoform 3 (UniProt Q03164), the log2 fold change is -0.025.

With MAP4 isoform 5 (UniProt P27816), the log2 fold change was 0.181.

On to MARCHF6 (UniProt O60337), for which the log2 fold change was -0.082.

Turning to MCMBP isoform 2 (UniProt Q9BTE3), the log2 fold change is 0.018.

KRIT1 (UniProt O00522): the log2 fold change is -0.082.

As for MICU2 (UniProt Q8IYU8), the log2 fold change was -0.072.

Turning to MAP7D3 (UniProt Q8IWC1), the log2 fold change is 0.015.

As to KLC2 (UniProt Q9H0B6), the log2 fold change was 0.003.

For the target KNL1 (UniProt Q8NG31), the log2 fold change is -0.03.

Turning to LIG4 (UniProt P49917), the log2 fold change is -0.002.

With MICU1 isoform 3 (UniProt Q9BPX6), the log2 fold change was -0.043.

As for MAP4K4 isoform 3 (UniProt O95819), the log2 fold change is -0.021.

Consider MARF1 (UniProt Q9Y4F3), for which the log2 fold change was 0.024.

Take KNSTRN (UniProt Q9Y448): the log2 fold change was 0.002.

Take MGAT5 (UniProt Q09328): the log2 fold change is 0.017.

As for MPP5 (UniProt Q8N3R9), the log2 fold change is 0.029.

For LYN (UniProt P07948), the log2 fold change was -0.032.

Regarding LDAH isoform 2 (UniProt Q9H6V9), the log2 fold change is 0.075.

As for MRPL12 (UniProt P52815), the log2 fold change was 0.027.

As to LARS2 (UniProt Q15031), the log2 fold change is 0.066.

On to MED17 (UniProt Q9NVC6), for which the log2 fold change is 0.021.

Turning to KIF2A isoform 4 (UniProt O00139), the log2 fold change was 0.012.

Take MAP11 (UniProt Q8WVR3): the log2 fold change is 0.063.

In the case of MAST4 (UniProt O15021), the log2 fold change was 0.023.

Consider MRPL28 (UniProt Q13084), for which the log2 fold change was 0.066.

With MINDY1 isoform 3 (UniProt Q8N5J2), the log2 fold change was 0.028.

Consider MIPEP (UniProt Q99797), for which the log2 fold change was 0.028.

As to MCMBP (UniProt Q9BTE3), the log2 fold change is -0.013.

In the case of MFF isoform 2 (UniProt Q9GZY8), the log2 fold change is -0.049.

In the case of KLHL12 isoform 2 (UniProt Q53G59), the log2 fold change was 0.161.

Turning to MAST2 (UniProt Q6P0Q8), the log2 fold change was -0.074.

Consider MLST8 (UniProt Q9BVC4), for which the log2 fold change is 0.001.

Values taken from the supplement of paper PMC10849652.
